Bioassay records: PubChem, National Center for Advancing Translational Sciences (NCATS)
Most compounds without a hit are left out; they make up all but 2.8% or so of the library.
PI5P4Ka inh: qHTS for Inhibitors of phosphatidylinositol 5-phosphate 4-kinase (PI5P4K) | AID 652105, 2013 | PI5P4Kalpha enzyme, ADP-Glo luminescence, 60 min; stronger effect = lower value | 1.2% of 330,000 active | max response, %; active means max response of -50% or lower; inconclusive means between -30% and -50%; inactive means -30% or higher; further: value at the top dose of about 77 µM
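Quantitative HTS of the MLSMR library against PI5P4Kalpha with substrate. ATP added last at 5 microM final; room temperature, 60 minutes. Remaining ATP depleted, ADP converted and read as luminescence.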
WRN inhibitor: qHTS for Inhibitors of WRN Helicase; WRN helicase unwinding, fluorescent forked duplex, kinetic; Potency, µM (top dose mostly 114 µM), hits mostly inhibitors; 0.46% of 360,000 active; further: nearly all actives have a fitted effect of over 55% in size
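WRN at 20 nM final preincubated with compound 15 min at room temperature; reaction started with 100 nM fluorophore/quencher forked duplex oligonucleotide and 2 mM ATP final. Unwinding followed kinetically by red fluorescence (ex 525, em 598 nm).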
Pol eta inh-1: qHTS for Inhibitors of Polymerase Eta. recombinant Pol eta, fluorescent DNA replication assay. Potency, µM (series often up to 114 µM), hits mostly inhibitors. 1.2% of 390,000 active. AID 588591, 2011
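Pol eta (10 nM) was preincubated with compounds for 15 min at room temperature, after which fluorescent replication substrate (50 nM final) was added to start the reaction. Fluorescence was read kinetically at 0 and 10 min.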
POLI inh: qHTS for Inhibitors of Polymerase Iota | DNA polymerase iota (Homo sapiens), Q9UNA4 | Pol iota fluorescent replication assay, 10 min | Potency, µM (doses to about 115 µM), hits mostly inhibitors | 1% of 390,000 active | AID 588590, 2011
Target sequence (Q9UNA4 whole entry, looked up): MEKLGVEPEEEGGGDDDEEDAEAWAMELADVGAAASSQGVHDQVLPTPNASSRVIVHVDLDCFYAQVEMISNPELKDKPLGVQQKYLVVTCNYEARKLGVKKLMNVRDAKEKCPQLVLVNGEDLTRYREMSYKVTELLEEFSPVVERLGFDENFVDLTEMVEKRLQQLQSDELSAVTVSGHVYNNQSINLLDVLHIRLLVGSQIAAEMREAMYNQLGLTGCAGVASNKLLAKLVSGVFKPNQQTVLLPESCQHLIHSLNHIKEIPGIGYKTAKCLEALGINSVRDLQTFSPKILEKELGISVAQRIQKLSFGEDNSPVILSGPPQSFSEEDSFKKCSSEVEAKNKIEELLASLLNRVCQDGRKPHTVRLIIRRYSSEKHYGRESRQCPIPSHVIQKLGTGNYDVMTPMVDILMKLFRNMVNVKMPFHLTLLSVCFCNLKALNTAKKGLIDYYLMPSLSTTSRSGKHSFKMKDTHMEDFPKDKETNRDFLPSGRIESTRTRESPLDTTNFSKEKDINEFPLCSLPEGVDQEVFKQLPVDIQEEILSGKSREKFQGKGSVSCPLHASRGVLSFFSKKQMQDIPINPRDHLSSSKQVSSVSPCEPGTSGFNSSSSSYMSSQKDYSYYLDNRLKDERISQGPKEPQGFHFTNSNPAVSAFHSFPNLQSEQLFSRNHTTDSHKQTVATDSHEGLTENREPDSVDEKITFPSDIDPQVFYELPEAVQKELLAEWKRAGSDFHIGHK
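Pol iota at 10 nM preincubated 15 min with compounds at room temperature; reaction started with fluorescent substrate, 50 nM final. Fluorescence read kinetically at 0 and 10 min; buffer-only wells as negative control.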
POLB inh: qHTS Assay for Inhibitors of DNA Polymerase Beta; Pol beta primer extension/strand displacement, fluorescence kinetic; Potency, µM (top dose mostly 114 µM), usual class: inhibitors; 1.3% of 340,000 active; AID 485314, 2010
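Enzyme-only controls used 10 nM Pol beta; buffer lacking enzyme served as negative control. Compound preincubated 15 min, then 50 nM substrate added; 0 and 10 min reads at room temperature.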
Pol kappa inh-1: qHTS for Inhibitors of Polymerase Kappa; purified Pol kappa, fluorescent DNA synthesis assay, 10 min; Potency, µM (top dose mostly 107 µM), actives largely listed as inhibitors; 0.53% of 400,000 active; AID 588579, 2011
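Kinetic fluorescence readout at 0 and 10 min followed reaction start with substrate at 50 nM final. Beforehand, enzyme (10 nM Pol kappa) stood 15 min with compound at room temperature; buffer-only wells were negative controls.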
Pol kappa inh-2: qHTS for Inhibitors of Polymerase Kappa: Confirmatory Assay for Cherry-picked Compounds; shares compounds with Pol eta inh-1; purified Pol-kappa, fluorescent strand-displacement substrate; Potency, µM, hits mostly inhibitors; 76% of 920 active
Pol eta inh-2: qHTS for Inhibitors of Polymerase Eta: Confirmatory Assay for Cherry-picked Compounds; 64% of 2,600 active; AID 720502, 2013; Potency, µM, most hits filed as inhibitors; Pol eta primer extension, TAMRA/BHQ fluorescence, 10 min; shares compounds with Pol eta inh-1
Hits are given with their value; - = inactive; ? = inconclusive; . = no result given; [ ] = dose if it differs, or a comment. Unless noted, the call rests on the fitted dose curve; in most records, active means well fitted curve in the direction sought with a large enough effect; inconclusive means small, poorly fitted or top-dose-only effect, or another doubt; inactive means no such curve, though single readings can be large; an effect the other way counts as inactive or inconclusive.

SMILES | PI5P4Ka inh | WRN inhibitor | Pol eta inh-1 | POLI inh | POLB inh | Pol kappa inh-1 | Pol eta inh-2 | others
O=C(CSc1nc2ccccc2[nH]1)NC1CCCC1 | - | ? | 39.8µM | ? | 14.1µM | ? | ?
COc1cc(OC)c(NC(=O)CN(C)S(=O)(=O)c2ccc3[nH]c(=O)oc3c2)cc1Cl | - | - | 22.4µM | - | ? | ? | ? | Pol kappa inh-2=42.3
CC(C)c1cccc(C(C)C)c1NC(=O)COC(=O)C1=COCCO1 | - | - | - | - | - | - | .
COCCCn1c(Cc2csc(Nc3cccc(Cl)c3)n2)nnc1SCC(=O)OC | . | -[11.6 µM] | 20µM | 22µM | 25µM | 40µM | 38 | Pol kappa inh-2=17
O=C(O)CCC(=O)Nc1ccc2c(c1)Cc1cc(NC(=O)CCC(=O)O)ccc1-2 | - | -[11.6 µM] | 25.1µM | - | 44.7µM | - | ?
COc1ccc(NC(=O)C2(C)CCN2C(=O)c2ccc(C(C)(C)C)cc2)cc1OC (stereo unspecified) | - | - | . | . | . | . | .
NC(=O)c1ccc(N=Cc2ccc([N+](=O)[O-])s2)cc1 | - | - | 32µM | 50µM | ? | - | ?
COc1ccc(Cl)cc1NC(=O)c1c(NCc2ccc(C)o2)sc2c1CCCCC2 | . | . | ? | ? | - | - | ? | Pol kappa inh-2=?
O=C(NCCc1ccccc1)C1Cc2c(-c3ccccc3Oc3ccccc3)ccnc2O1 (stereo unspecified) | - | - | . | . | . | . | .
O=C(O)c1ccc2nc(-c3cc4cc(F)ccc4oc3=O)[nH]c2c1 | . | . | 35.5µM | ? | 35.5µM | - | 60.1
Cc1c(CCC(=O)N2CCC(C(=O)O)(c3ccccc3)CC2)c(=O)oc2cc3oc4c(c3cc12)CCCC4 | - | - | - | - | - | - | .
O=c1c2ccccc2nc2c3ccccc3c(NCc3ccccn3)nn12 | - | -[11.6 µM] | ? | - | ? | - | 47.8 | Pol kappa inh-2=26.7
Cc1c(Cl)cccc1NC(=O)CCn1c(=O)c2cccn2c2ccccc21 | . | . | - | - | - | - | .
COc1cccc(CNC(=O)C(=O)NCC(c2cccs2)S(=O)(=O)c2cccs2)c1 (stereo unspecified) | . | . | - | - | - | - | .
Cc1occc1C(=O)Nc1cccc(C(=O)O)c1 | . | - | - | ? | - | - | .
COc1ccc(S(=O)(=O)NCC(=O)N(CC(=O)NCC2CCCO2)Cc2ccc(F)cc2)cc1 (stereo unspecified) | - | - | - | - | - | - | .
O=C(NN=Cc1ccc(O)c(O)c1)c1ccccc1 | - | - | . | . | . | . | .
O=C(O)c1ccccc1C(=O)c1ccc2oc(=O)[nH]c2c1 | - | -[11.6 µM] | 22µM | ? | . | ? | 38 | Pol kappa inh-2=?
COc1cc(C=C(C#N)C(=O)c2ccccc2)cc(OC)c1OC | - | - | . | . | . | . | .
CCOC(=O)c1ccc(NC(=O)c2c(NCc3cccs3)sc3c2CCCCC3)cc1 | . | . | 79.4µM | ? | ? | - | ?
CC(C)CN(C[C@@H](OP(=O)(O)O)[C@H](Cc1ccccc1)NC(=O)O[C@@H]1CCOC1)S(=O)(=O)c1ccc(N)cc1 | . | . | . | . | . | -[19.4 µM] | .
CCS(=O)(=O)c1ccc2oc(Nc3cc(C)cc(C)c3)nc2c1 | . | - | - | - | ? | - | .
CCOc1ccc(/C=C2\SC(=S)N(NS(=O)(=O)c3ccccc3)C2=O)cc1OC | - | - | - | - | - | - | .
O=C(COC(=O)c1ccc([N+](=O)[O-])cc1)Nc1cccnc1Cl | - | - | - | - | . | - | .
CCc1cccc(NC(=O)C2CCCN2S(=O)(=O)c2ccc3nc(-c4ccccc4)[nH]c3c2)c1 (stereo unspecified) | . | . | - | ? | - | - | .
SMILES | PI5P4Ka inh | WRN inhibitor | Pol eta inh-1 | POLI inh | POLB inh | Pol kappa inh-1 | Pol eta inh-2 | others
COc1ccc(C(c2c(C)[nH]n(C(N)=S)c2=O)C(C#N)C#N)cc1 (stereo unspecified) | - | - | - | ? | - | - | .
Nc1ccc2c(S(=O)(=O)O)cccc2c1S(=O)(=O)O | - | - | - | ? | . | - | .
COc1ccc(/C=N\NC(=O)c2ccc([N+](=O)[O-])c(C)c2)cc1COc1ccccc1C(N)=O | - | ? | - | - | ? | - | . | Pol kappa inh-2=38
COc1cc(C(=O)C(=O)N2CCC(Cc3ccccc3)CC2)cc2ccccc12 | - | - | . | . | . | . | .
COc1ccccc1CNC(=O)C1CCCN(C(=O)c2cnn(-c3ccc(F)cc3)c2-n2cccc2)C1 (stereo unspecified) | . | . | - | - | - | - | .
Cc1cc2nccc(-c3ccc(Cl)cc3Cl)n2n1 | - | - | - | ? | - | - | .
O=C(O)/C(=C/c1ccco1)NC(=O)c1ccccc1 | - | - | 11.2µM | ? | 39.8µM | - | ? | Pol kappa inh-2=47.4
S=c1[nH]nc(-c2cc(-c3ccccc3)n[nH]2)n1/N=C/c1ccc(Br)s1 | - | -[11.6 µM] | ? | 22µM | 18µM | ? | ? | Pol kappa inh-2=42
O=C(O)/C=C/C(=O)Nc1ccc(C2(c3ccc(NC(=O)/C=C/C(=O)O)cc3)c3ccccc3-c3ccccc32)cc1 | -58.5 | -[11.6 µM] | 50.1µM | ? | 50.1µM | - | ?
O=C(O)c1ccccc1C1=Nc2ccc(O)cc2Oc2cc(O)ccc21 | ? | ? | ? | 39.8µM | 50.1µM | - | . | Pol kappa inh-2=?
C#Cc1ccc([C@H]2C=C(C(=O)O)O[C@@H](OCCCCO)C2)cc1 | - | - | 20µM | 50µM | . | ? | . | Pol kappa inh-2=?
COCc1cc(C)n(CC(=O)Nc2ccc(N3CCOCC3)c(Cl)c2)c(=O)c1C#N | - | - | - | - | - | - | .
N=C1/C(=C/c2ccc(OCc3ccccc3)cc2)C(=O)N=C2SC(CC(=O)N3CCOCC3)=NN12 | ? | - | ? | ? | - | 89µM | ?
Cc1ccc(C)n1-c1nc(=S)[nH][nH]1 | . | ? | 45µM | ? | - | 28µM | 76
Cc1cc(C)cc(-n2cccc2/C=C2/C(=N)N3C(=NC2=O)SN=C3S(C)(=O)=O)c1 | ? | -[11.6 µM] | 40µM | ? | 45µM | - | ?
COCCNC(=O)/C(C#N)=C/c1cccc(/C=C(\C#N)C(=O)NCCOC)c1 | - | - | - | - | - | - | .
CC1(C(=O)NS(=O)(=O)C2CC2)CCCN(C(=O)c2ccc(F)c(Cl)c2)C1 (stereo unspecified) | - | - | . | . | . | . | .
CC[N+](CC)(CC)CCCCOc1ccc2c(c1)C(=O)c1cc(OCCCC[N+](CC)(CC)CC)ccc1-2 | - | 50.1µM | ? | ? | - | - | ?
O=[N+]([O-])c1ccc(/C=C/c2cc(Cl)nc3ccccc23)cc1 | . | . | . | - | . | - | .
